What all share (experiment): DAPPL (digital affinity profiling via proximity ligation, sequencing); 10 mM Tris-HCl pH 7.5, 50 mM NaCl, 1 mM DTT, 4% glycerol, room temperature, 30 min; GST-TFs on glutathione beads, 16-mer random dsDNA library, 0.1% formaldehyde crosslink after washing; high values mean tight binding
Conditions in all cases: protein: recombinant; tags: N-terminal GST; dsDNA, one strand shown

One assay deals with T1, FLI1 (Homo sapiens, UniProt Q01543 1-452).
T1 sequence: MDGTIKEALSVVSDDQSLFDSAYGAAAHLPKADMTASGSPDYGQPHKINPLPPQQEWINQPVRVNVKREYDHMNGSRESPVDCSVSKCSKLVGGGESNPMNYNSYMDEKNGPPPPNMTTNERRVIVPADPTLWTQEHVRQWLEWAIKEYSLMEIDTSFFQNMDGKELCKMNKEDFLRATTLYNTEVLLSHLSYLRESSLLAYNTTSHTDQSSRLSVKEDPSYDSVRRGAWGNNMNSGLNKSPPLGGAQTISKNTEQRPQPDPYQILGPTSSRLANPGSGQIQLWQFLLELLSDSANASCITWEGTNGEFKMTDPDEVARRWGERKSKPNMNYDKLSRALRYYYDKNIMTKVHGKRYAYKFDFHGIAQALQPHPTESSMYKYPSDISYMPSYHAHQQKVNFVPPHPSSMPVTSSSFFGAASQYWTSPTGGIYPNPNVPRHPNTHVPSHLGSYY
The procedure, abridged:
(§1)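 GST fusions of human transcription factors were expressed in yeast and captured with glutathione beads. Once given DNA barcodes and pooled alongside a tag-only sample, they were incubated for 30 min at room temperature with 200 nmole of a random double-stranded 16-mer DNA library in Tris/NaCl/DTT/glycerol buffer, then washed, crosslinked (0.1% formaldehyde), proximity-ligated, PCR-amplified and sequenced on an Illumina NextSeq500. The binding signal of each hexamer is its read frequency for a factor divided by its frequency for the tag-only sample.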

The target of a further assay is T2, ELK1 (Homo sapiens, UniProt P19419 1-428).
T2 sequence: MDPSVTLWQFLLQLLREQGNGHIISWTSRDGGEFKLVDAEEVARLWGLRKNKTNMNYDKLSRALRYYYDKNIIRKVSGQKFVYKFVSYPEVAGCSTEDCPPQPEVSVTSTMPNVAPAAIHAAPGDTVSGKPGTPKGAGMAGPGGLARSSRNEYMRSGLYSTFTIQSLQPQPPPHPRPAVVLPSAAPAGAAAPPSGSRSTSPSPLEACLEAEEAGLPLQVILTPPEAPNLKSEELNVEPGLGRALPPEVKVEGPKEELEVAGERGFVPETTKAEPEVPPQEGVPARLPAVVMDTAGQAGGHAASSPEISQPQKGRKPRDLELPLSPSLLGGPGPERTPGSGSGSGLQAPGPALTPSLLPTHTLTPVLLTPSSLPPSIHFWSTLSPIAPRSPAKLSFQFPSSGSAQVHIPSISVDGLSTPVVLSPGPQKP
An outline of the steps: as §1

In the next assay the target is T3, GABPA (Homo sapiens, UniProt Q06546 1-454).
T3 sequence: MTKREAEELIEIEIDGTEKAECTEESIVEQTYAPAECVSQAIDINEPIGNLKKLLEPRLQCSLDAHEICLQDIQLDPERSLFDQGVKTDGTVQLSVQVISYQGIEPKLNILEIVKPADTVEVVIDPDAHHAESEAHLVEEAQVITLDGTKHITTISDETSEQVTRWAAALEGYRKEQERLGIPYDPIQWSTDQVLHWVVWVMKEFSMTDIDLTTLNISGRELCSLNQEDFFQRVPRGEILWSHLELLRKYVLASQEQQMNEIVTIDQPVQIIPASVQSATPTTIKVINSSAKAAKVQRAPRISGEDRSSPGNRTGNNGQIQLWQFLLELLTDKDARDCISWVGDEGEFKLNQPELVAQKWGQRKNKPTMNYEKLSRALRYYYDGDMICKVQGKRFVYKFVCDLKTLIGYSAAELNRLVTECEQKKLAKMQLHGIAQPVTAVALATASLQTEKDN
The procedure, abridged:
as §1

The next assay has as its target T4, ERG (Homo sapiens, UniProt P11308 1-479).
T4 sequence: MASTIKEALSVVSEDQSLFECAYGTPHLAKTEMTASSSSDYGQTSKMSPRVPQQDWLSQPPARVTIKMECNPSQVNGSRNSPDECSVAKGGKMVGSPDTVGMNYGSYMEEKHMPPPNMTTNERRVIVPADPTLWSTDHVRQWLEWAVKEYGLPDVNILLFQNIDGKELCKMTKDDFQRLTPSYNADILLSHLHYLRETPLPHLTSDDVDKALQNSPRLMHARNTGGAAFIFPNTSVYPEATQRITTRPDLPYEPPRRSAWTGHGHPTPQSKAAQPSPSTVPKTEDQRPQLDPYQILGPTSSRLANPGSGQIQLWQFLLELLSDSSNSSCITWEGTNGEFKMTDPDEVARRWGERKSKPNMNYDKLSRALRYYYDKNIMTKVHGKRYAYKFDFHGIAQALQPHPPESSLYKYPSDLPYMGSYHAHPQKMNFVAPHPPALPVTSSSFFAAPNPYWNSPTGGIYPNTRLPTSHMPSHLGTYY
The procedure, abridged: as §1

The target in the next assay is ELF1 (Homo sapiens, UniProt P32519 1-619). An outline of the steps: as §1
The next assay addresses T5, EHF (Homo sapiens, UniProt Q9NZC4 1-300).
T5 sequence: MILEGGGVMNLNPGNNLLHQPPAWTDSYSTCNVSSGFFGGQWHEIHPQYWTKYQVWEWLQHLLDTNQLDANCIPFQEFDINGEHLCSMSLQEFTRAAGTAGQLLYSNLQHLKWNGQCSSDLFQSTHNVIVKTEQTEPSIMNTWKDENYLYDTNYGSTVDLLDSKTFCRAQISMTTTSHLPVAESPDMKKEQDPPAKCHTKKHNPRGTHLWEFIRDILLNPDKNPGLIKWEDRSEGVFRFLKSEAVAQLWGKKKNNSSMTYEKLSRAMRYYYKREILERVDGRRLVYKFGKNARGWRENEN
The procedure, abridged: as §1

The target of the next assay is SPI1 (Homo sapiens, UniProt P17947 1-270). An outline of the steps:
as §1

A further assay addresses SPIB (Homo sapiens, UniProt Q01892 1-262). An outline of the steps:
as §1

A further assay deals with T6, ELK3 (Homo sapiens, UniProt P41970 1-407).
T6 sequence: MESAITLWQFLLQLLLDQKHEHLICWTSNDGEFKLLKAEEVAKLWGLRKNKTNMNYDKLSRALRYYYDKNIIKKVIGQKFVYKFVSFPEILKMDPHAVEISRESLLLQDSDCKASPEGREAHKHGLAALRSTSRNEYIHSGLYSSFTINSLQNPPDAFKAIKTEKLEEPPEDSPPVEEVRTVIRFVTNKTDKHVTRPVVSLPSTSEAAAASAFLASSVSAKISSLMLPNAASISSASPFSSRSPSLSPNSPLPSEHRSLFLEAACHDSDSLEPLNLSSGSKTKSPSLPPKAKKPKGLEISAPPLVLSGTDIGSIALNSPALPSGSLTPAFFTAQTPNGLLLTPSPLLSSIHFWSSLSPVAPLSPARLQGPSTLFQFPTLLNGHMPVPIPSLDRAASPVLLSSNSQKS
The procedure, abridged: as §1

The target of the next assay is T7, FEV (Homo sapiens, UniProt Q99581 1-238).
T7 sequence: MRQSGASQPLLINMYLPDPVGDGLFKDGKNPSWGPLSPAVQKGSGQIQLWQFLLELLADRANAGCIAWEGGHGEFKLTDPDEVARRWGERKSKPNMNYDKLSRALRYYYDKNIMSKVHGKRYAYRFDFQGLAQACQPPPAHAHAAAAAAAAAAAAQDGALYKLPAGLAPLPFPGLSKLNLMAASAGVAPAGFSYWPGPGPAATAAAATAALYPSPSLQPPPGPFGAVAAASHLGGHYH
An outline of the steps:
as §1

The target in another assay is ETV5 (Homo sapiens, UniProt P41161 1-510). The procedure, abridged: as §1
The target in a further assay is T8, SPIC (Homo sapiens, UniProt Q8N5J4 1-248).
T8 sequence: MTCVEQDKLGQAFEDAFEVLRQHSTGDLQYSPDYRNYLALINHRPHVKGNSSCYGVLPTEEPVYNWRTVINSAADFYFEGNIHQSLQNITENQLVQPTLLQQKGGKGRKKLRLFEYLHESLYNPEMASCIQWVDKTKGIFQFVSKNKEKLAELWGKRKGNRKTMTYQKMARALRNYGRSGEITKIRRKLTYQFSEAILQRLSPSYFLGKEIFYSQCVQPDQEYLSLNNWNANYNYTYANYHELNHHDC
An outline of the steps:
as §1

Another assay deals with ELF4 (Homo sapiens, UniProt Q99607 1-663). The procedure, abridged:
as §1

The target of a further assay is T9, ELK4 (Homo sapiens, UniProt P28324-2 1-405).
T9 sequence: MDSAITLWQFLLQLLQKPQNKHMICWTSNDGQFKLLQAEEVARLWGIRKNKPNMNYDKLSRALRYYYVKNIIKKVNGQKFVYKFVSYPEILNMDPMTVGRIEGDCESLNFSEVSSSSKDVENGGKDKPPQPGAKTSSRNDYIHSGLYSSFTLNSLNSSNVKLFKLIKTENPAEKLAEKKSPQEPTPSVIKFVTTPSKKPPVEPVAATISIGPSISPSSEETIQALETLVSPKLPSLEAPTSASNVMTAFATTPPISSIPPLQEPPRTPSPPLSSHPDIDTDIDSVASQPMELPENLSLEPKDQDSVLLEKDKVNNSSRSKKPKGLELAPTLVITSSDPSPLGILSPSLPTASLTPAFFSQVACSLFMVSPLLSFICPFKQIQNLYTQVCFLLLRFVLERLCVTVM
The procedure, abridged: as §1

A further assay addresses T10, ETV2 (Homo sapiens, UniProt O00321 1-342).
T10 sequence: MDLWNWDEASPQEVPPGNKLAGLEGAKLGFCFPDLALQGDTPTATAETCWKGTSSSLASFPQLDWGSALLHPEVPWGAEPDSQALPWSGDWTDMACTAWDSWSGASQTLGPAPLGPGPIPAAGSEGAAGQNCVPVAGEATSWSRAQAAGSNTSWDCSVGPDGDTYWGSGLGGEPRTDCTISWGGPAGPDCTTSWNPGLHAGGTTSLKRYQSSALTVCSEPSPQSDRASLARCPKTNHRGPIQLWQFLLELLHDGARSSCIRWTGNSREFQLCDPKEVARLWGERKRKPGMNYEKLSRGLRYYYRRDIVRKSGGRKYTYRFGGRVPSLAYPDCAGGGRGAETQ
An outline of the steps: as §1

The target in the next assay is T11, ELF3 (Homo sapiens, UniProt P78545 1-371).
T11 sequence: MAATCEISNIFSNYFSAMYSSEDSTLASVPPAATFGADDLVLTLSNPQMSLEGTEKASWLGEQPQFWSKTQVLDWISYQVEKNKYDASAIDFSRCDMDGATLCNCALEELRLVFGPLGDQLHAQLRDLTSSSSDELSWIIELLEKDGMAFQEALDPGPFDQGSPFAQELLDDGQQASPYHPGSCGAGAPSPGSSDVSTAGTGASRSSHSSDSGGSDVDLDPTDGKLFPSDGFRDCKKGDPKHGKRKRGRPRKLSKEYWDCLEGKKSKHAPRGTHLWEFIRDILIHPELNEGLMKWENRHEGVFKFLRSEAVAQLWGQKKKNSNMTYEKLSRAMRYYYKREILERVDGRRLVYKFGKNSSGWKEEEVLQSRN
An outline of the steps:
as §1

For a further assay, the target named is ETV1 (Homo sapiens, UniProt P50549 1-477). An outline of the steps:
as §1

ETV5, sequence (P41161 whole entry): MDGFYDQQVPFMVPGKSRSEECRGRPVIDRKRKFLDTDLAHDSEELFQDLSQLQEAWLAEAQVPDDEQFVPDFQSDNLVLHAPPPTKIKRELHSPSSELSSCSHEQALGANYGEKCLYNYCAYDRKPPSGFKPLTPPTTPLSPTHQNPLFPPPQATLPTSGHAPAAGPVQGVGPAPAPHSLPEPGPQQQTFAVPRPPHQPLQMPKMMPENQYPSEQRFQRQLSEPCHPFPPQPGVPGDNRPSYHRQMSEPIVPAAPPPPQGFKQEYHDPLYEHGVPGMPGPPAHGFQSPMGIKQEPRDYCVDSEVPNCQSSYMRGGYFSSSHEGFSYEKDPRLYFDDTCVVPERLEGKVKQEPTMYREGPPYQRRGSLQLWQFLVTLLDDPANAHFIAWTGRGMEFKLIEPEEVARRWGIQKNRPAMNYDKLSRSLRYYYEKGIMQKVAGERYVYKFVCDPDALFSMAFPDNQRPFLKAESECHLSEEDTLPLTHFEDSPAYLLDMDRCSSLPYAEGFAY
ETV1, sequence (P50549 whole entry): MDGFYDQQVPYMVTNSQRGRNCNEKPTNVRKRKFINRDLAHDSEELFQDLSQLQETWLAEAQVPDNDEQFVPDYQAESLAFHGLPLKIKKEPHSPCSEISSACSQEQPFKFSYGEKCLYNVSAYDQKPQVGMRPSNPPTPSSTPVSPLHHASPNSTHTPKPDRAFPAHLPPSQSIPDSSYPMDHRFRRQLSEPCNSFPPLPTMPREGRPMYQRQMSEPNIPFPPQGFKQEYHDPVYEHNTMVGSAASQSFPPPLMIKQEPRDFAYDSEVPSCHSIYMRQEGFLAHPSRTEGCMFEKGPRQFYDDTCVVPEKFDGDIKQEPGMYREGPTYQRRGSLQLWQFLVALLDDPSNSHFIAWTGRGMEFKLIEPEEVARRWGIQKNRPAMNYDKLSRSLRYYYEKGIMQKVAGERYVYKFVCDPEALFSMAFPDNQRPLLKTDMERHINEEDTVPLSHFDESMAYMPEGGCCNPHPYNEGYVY
SPIB, sequence (Q01892 whole entry): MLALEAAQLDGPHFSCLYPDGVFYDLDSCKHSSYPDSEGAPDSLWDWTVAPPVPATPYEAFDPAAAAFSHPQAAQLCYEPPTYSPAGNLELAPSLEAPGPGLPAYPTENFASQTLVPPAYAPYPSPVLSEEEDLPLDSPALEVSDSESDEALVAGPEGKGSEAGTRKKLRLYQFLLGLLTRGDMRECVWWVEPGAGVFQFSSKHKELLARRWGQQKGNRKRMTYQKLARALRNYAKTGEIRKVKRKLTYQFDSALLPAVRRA
ELF1, sequence (P32519 whole entry): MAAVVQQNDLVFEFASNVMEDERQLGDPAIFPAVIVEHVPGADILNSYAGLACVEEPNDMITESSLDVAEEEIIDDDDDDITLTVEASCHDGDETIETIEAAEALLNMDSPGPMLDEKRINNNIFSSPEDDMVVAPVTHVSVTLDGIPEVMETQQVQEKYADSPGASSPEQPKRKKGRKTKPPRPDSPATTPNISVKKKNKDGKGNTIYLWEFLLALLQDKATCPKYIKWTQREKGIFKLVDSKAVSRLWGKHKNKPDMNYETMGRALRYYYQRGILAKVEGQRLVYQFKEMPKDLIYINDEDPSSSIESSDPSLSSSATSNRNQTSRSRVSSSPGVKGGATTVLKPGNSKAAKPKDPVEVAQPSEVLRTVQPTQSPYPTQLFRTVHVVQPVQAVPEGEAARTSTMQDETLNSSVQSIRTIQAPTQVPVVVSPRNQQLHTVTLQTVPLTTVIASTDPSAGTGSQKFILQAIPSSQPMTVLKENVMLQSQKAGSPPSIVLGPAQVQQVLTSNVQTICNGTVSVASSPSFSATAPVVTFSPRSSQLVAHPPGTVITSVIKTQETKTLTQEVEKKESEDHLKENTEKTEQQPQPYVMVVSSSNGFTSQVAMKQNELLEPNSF
ELF4, sequence (Q99607 whole entry): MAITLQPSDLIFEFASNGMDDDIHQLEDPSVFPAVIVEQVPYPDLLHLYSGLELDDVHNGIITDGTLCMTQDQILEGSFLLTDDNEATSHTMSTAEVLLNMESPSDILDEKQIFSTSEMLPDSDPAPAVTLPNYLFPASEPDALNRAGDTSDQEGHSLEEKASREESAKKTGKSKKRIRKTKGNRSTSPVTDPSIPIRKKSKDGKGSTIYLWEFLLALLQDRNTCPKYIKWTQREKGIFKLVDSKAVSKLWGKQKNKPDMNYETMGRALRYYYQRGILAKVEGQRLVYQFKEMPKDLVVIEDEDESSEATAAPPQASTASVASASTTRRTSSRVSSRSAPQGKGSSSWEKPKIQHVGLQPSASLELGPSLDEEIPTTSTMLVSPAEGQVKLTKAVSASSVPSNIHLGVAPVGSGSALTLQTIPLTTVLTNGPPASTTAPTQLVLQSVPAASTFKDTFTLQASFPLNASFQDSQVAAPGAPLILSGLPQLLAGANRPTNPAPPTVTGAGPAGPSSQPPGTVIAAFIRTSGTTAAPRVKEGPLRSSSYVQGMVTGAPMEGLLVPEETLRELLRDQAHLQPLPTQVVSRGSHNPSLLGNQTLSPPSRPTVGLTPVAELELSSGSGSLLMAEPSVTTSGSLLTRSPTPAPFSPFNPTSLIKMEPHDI

As to CACACG, the binding signal with FLI1 is 1.14 fold enrichment (6-mer frequency, TF over GST control); with ELK1, 1.11 fold enrichment (6-mer frequency, TF over GST control); in the assay with GABPA, 1.23 fold enrichment (6-mer frequency, TF over GST control); with ERG, 1.07 fold enrichment (6-mer frequency, TF over GST control); with ELF1 it was 1.21 fold enrichment (6-mer frequency, TF over GST control); in the assay with EHF it was 1.12 fold enrichment (6-mer frequency, TF over GST control). In addition, the binding signal with SPI1 is 1.08 fold enrichment (6-mer frequency, TF over GST control); with SPIB, 1.15 fold enrichment (6-mer frequency, TF over GST control); with ELK3 it was 1.03 fold enrichment (6-mer frequency, TF over GST control); with FEV it was 1.14 fold enrichment (6-mer frequency, TF over GST control); with ETV5, 1.11 fold enrichment (6-mer frequency, TF over GST control); in the assay with SPIC it was 1.15 fold enrichment (6-mer frequency, TF over GST control). For the same sequence, the binding signal in the assay with ELF4 is 1.18 fold enrichment (6-mer frequency, TF over GST control); with ELK4, 1.17 fold enrichment (6-mer frequency, TF over GST control); with ETV2 it was 1.24 fold enrichment (6-mer frequency, TF over GST control); with ELF3, 1.07 fold enrichment (6-mer frequency, TF over GST control); with ETV1 it was 1.16 fold enrichment (6-mer frequency, TF over GST control).

Take CAACAC: the binding signal with FLI1 is 1.13 fold enrichment (6-mer frequency, TF over GST control); in the assay with ELK1 it was 1.23 fold enrichment (6-mer frequency, TF over GST control); in the assay with GABPA, 1.19 fold enrichment (6-mer frequency, TF over GST control); in the assay with ERG, 1.1 fold enrichment (6-mer frequency, TF over GST control); with ELF1 it was 1.13 fold enrichment (6-mer frequency, TF over GST control); in the assay with EHF, 1.09 fold enrichment (6-mer frequency, TF over GST control). Besides, the binding signal in the assay with SPI1 was 1.06 fold enrichment (6-mer frequency, TF over GST control); in the assay with SPIB, 1.06 fold enrichment (6-mer frequency, TF over GST control); in the assay with FEV, 1.11 fold enrichment (6-mer frequency, TF over GST control); in the assay with ETV5, 1.07 fold enrichment (6-mer frequency, TF over GST control); with SPIC, 1.08 fold enrichment (6-mer frequency, TF over GST control); with ELF4, 1.14 fold enrichment (6-mer frequency, TF over GST control). Also, the binding signal in the assay with ELK4 is 1.2 fold enrichment (6-mer frequency, TF over GST control); with ETV2, 1.08 fold enrichment (6-mer frequency, TF over GST control); in the assay with ELF3, 1.09 fold enrichment (6-mer frequency, TF over GST control); with ETV1 it was 1.11 fold enrichment (6-mer frequency, TF over GST control).

The record behind these values is paper PMC7862700, “An all-to-all approach to the identification of sequence-specific readers for epigenetic DNA modifications on cytosine”.
